High-throughput results (PubChem)
Beta apoptosis = beta cell apoptosis inhibition; INS-1E cytokine-induced death, ATP luminescence, 48 h; percent of positive-control rescue, neutral wells zero; protection from apoptosis, % (no concentration beside the values); 300,000 tested, 0.8% active;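 active = Every replicate reaches about 75%, or at least half do and their mean reaches it too, limit read from the data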;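 note: 0% = cytokine-treated negative control wells and 100% = positive control rescue; higher means more ATP so stronger rescue from cytokine killing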
PP5 primary = blocks human protein phosphatase 5 activity | P53041 | purified PP5c, OMFP substrate fluorescence | inhibition, % at 6.7 µM | 320,000 tested, 0.18% active | AID 1987;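 active = inhibition above the campaign's mean inhibition across all tested compounds plus 3 SD, cut at about 9.5% in these data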;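 note: 0% = DMSO only and 100% = 100 µM cantharidin control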
CSC inhib = cancer stem cell inhibition. 300,000 tested, 1.1% active. AID 2717. inhibition, % at 7.5 µM. cancer stem cell-like cells viability, luminescence; in the data active = inhibition above about 75%; tested in HMLE shEcad cells
Mdm2 MdmX PPI = inhibitors of human Mdm2/MdmX interaction. O15151+Q00987. AID 485346. SaOS-2 split-luciferase Mdm2/MdmX complementation, luminescence. inhibition, % at 8 µM. 330,000 tested, 3% active;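 active = inhibition of at least 50% at 8 µM in the primary screen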
Target sequence (O15151 whole entry, looked up): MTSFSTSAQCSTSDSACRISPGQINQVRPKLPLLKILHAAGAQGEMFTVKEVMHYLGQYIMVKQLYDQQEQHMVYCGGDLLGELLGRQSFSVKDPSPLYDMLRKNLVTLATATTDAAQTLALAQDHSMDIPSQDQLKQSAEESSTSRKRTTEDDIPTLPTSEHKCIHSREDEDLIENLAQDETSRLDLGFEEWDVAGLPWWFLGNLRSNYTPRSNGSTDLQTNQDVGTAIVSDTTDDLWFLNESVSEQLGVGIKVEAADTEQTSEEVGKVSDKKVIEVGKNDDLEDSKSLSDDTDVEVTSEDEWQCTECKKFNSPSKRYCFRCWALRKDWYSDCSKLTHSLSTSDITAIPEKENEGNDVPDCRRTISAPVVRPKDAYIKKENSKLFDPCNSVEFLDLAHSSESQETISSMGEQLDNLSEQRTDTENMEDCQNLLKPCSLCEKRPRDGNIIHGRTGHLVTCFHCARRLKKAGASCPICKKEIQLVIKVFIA
Target sequence (Q00987 whole entry, looked up): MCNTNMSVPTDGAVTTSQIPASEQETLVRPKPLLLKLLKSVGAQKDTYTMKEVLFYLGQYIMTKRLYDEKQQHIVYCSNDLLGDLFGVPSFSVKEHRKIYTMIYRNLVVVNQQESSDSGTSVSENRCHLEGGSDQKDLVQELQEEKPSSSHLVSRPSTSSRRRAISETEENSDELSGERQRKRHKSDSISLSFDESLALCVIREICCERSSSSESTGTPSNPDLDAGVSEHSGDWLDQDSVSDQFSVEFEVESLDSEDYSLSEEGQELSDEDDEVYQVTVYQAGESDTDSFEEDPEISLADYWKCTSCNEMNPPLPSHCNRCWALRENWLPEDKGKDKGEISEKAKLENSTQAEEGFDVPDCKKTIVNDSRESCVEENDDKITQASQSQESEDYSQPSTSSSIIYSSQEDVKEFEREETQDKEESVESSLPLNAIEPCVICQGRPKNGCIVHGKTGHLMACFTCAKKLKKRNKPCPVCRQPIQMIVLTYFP
PP1 inh = counter-screen for PP5 inhibitors: inhibitors of human PP1-alpha; P62136; purified PP1alpha, OMFP fluorescence; inhibition, % at 6.7 µM; 320,000 tested, 0.9% active; AID 2235;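 active = inhibition above the mean inhibition of all tested compounds plus 3 SD, computed separately for each screening campaign, cut at about 15% in these data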
Calb FLC = affects C. albicans growth with fluconazole. C. albicans CaCi-2 (fluconazole-resistant clinical isolate) + fluconazole, Alamar Blue growth, 48 h. growth inhibition, % (concentration not given with the values). 300,000 tested, 0.57% active. AID 1979;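 active = growth inhibition above about 58% in most replicates, limit read from the data, passing the limit was not always enough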;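 note: all wells also contain fluconazole at 8 µg/ml as a sub-toxic cotreatment; 0% = median of DMSO wells and 100% = median of geldanamycin control wells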
Mdm2-MdmX conf = human Mdm2/MdmX binding inhibition, confirmed; luminescent assay; AID 489028; 10,000 tested, 55% active; inhibition, % at 8 µM; shares compounds with Mdm2 MdmX PPI; in the data active = inhibition above about 40%
Full FLuc ctr = inhibits full-length luciferase, flagging false Mdm2/MdmX hits | AID 504607 | shares compounds with Mdm2 MdmX PPI | SaOS-2 full-length luciferase counterscreen, luminescence | 6,200 tested, 77% active | inhibition, % at 8 µM;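 active = mean inhibition at 8 µM reaching about 37%, which flags the compound as non-specific, limit read from the data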;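 note: p53-null SaOS-2 cells with luciferase driven by a doxycycline-inducible promoter; compound on cells about two nights before reading with doxycycline added after day one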
Numbers without * were called inactive; ? = inconclusive; . = not tested or not shown. An excerpt weighted towards active compounds, which were near 4.9% of everything screened.

SMILES	Beta apoptosis	PP5 primary	CSC inhib	Mdm2 MdmX PPI	PP1 inh	Calb FLC	Mdm2-MdmX conf	Full FLuc ctr
Cn1c(=O)[nH]c(=O)c2c1nc(N1CCCCC1)n2CC(O)COc1ccccc1 (stereo not drawn)	-3.4	-0.1	-12.0	11.0	2.7	11.6	.	.
CC(=O)Nc1ccc(N=Cc2c(O)c(C(=O)Nc3ccccc3)cc3ccccc23)cc1	12.3	2.0	97.7*	77.9*	-3.5	30.9	36.8	103.5*
COC(=O)c1[nH]c2c(c1C)C(=O)CC(c1cccc(OC)c1)C2 (stereo not drawn)	30.8	-0.2	66.5	53.6*	-4.4	-2.9	58.6*	92.5*
CCC(c1nnc(SC(C)C(=O)NC2CC2)n1-c1ccc(OC)cc1)N(C)C (stereo not drawn)	0.0	-0.4	.	-8.0	1.0	.	.	.
N#Cc1ccc(NC(=O)Nc2ccc(Cl)cc2)cc1	105.3*	3.8	.	84.8*	11.8	52.6	88.4*	44.7*
Cc1cc(NC(=O)CSc2nc3c(C)cccc3cc2C#N)no1	6.4	0.1	.	8.5	0.7	-2.1	.	.
CC(=O)NCCCNS(=O)(=O)c1ccc(C)cc1	-0.6	-3.1	-7.2	10.4	2.4	-8.8	.	.
O=C1c2cccc3c([N+](=O)[O-])ccc(c23)C(=O)N1c1ccc(Cl)cn1	29.1	2.6	112.0*	100.3*	1.1	0.7	100.2*	53.7*
COc1ccc2c(c1OC)C(=O)N1c3ccccc3C(=O)N(c3ccccc3)C21 (stereo not drawn)	2.1	4.1	15.7	65.5*	-0.7	-1.6	62.2*	69.2*
CCOc1ccccc1NC(=O)CCC(=O)Nc1ccccc1OCC	1.3	2.2	-9.4	-10.1	1.2	-2.1	.	.
CCOc1ccc(OCCC(=O)OCC(=O)NC(C)c2ccccc2)cc1 (stereo not drawn)	-5.4	-0.3	.	1.3	-1.6	6.0	.	.
Cn1c2c(c(=O)n(C)c1=O)C(C(F)(F)F)(C(F)(F)F)N=C(c1ccc(Cl)cc1)N2	139.4*	3.0	.	94.4*	-0.8	84.1*	90.2*	51.5*
COc1ccc(CNC(=O)Cn2nnc(-c3ccc(NC(=O)C4CCCCC4)cc3)n2)cc1	2.6	0.5	8.5	61.1*	-1.2	?	15.2	.
N#Cc1c(Cl)nsc1NC(=O)c1ccccc1	77.9*	2.8	46.0	76.1*	3.6	106.2*	51.6*	70.5*
COc1ccc(-c2cc3nc(CCl)[nH]c(=O)c3s2)cc1	3.7	3.8	42.9	94.9*	-0.2	32.9	29.9	.
CC(C)(C)OC(=O)NCc1ccc(NC(=O)c2nc[nH]c2C(=O)N[C@@H](Cc2ccccc2)C(=O)OCc2ccccc2)cc1	-1.2	6.0	-24.8	59.8*	6.5	15.1	16.2	.
CN1CCN(S(=O)(=O)c2ccc(SCCOc3ccc(Cl)cc3)nc2)CC1	6.0	3.0	.	58.6*	-2.0	.	32.2	.
Cc1cc(OCC(=O)Nc2sc3c(c2C#N)CC(C)(C)NC3(C)C)c(C(C)C)cc1Cl	6.6	1.6	55.5	47.1	1.5	-2.9	.	.
N#CC1=C(N)NC(SCc2ccc(F)cc2)=C(C#N)C12CCCCC2	7.0	7.2	62.0	58.9*	4.2	0.0	59.6*	71.9*
C[C@@H](C(=O)Nc1cccc(S(=O)(=O)N2CCOCC2)c1)N1C(=O)C2CC=CCC2C1=O (stereo partly drawn)	-11.9	2.7	-10.9	4.4	-2.2	-6.3	.	.
Cc1cccc(CNc2ncnc3ccc(-c4ccoc4)cc23)c1	-15.7	4.2	1.3	78.8*	2.2	.	64.2*	23.8
Cc1cc(C(=O)N2CCCc3ccccc32)ccc1[N+](=O)[O-]	-10.6	0.9	-4.8	11.4	0.9	-8.0	.	.
CS(=O)(=O)N1CCc2cc(C(=O)N3CCN(c4ccccc4F)CC3)ccc21	1.8	1.1	-10.5	7.4	-4.5	-1.8	.	.
Brc1ccc2[nH]c3c(N4CCc5ccccc5C4)ncnc3c2c1	61.2	4.5	80.0*	69.2*	3.2	-4.6	20.1	.
CC(=O)OCC1(C)CN(c2ccccc2)N(C(=O)c2ccc(C(C)(C)C)cc2)C1=O (stereo not drawn)	.	.	.	.	.	-45.5	.	.
SMILES	Beta apoptosis	PP5 primary	CSC inhib	Mdm2 MdmX PPI	PP1 inh	Calb FLC	Mdm2-MdmX conf	Full FLuc ctr
CN(CCCNC(=O)c1cc2c(Cl)nc3ccccc3c2s1)Cc1ccccc1	5.6	0.4	37.6	23.4	0.7	7.9	.	.
Cc1[nH]c2ccccc2c1/C=N/Nc1nc2ccccc2[nH]1	118.3*	2.9	43.8	61.5*	6.2	-14.4	-6.7	.
O=C(Nc1ccccc1)Nc1ccc(Br)c(Cl)c1	58.7	5.1	39.9	86.8*	2.5	46.0	43.9*	48.2*
CCN1CCN(C(=O)CSc2cc(=O)n(CC)c3ccccc23)CC1	-1.6	-1.3	-6.1	52.5*	1.9	-16.0	40.7*	76.2*
Cc1cccc(C(=O)Nc2nc(C)c(C(=O)Nc3ccc4c(c3)CCC4)s2)c1	.	3.7	.	58.1*	3.7	-6.3	43.4*	52.7*
CC(=O)O[C@H]1CC[C@]2(C)[C@H]3CC=C4[C@@H]5[C@@H](C)[C@H](C)CC[C@]5(C(=O)O)CC[C@@]4(C)[C@]3(C)CC[C@H]2C1(C)C	15.4	1.5	-16.5	35.0	0.9	3.7	.	.
COCCOC(=O)C1=C(C)NC(=O)NC1c1cn(-c2ccccc2)nc1-c1cccs1 (stereo not drawn)	-1.7	5.7	7.6	-9.9	0.3	-6.9	.	.
O=c1oc2ccccc2cc1-c1csc(Nc2nc3c(F)cccc3s2)n1	.	-0.1	47.7	70.3*	-3.3	25.4	70.0*	107.0*
CC(=O)c1cn(-c2ccc(Cl)cc2)c(=O)[nH]c1=O	0.5	2.8	-10.5	3.6	-6.7	-0.9	.	.
COc1cccc(NC(=O)COC(=O)c2sccc2C)c1	-5.6	.	-15.9	-46.0	.	.	.	.
Cc1ccc(S(=O)(=O)N2CCC(NC(=O)c3ccccc3)CC2)cc1	-0.9	0.0	0.0	11.0	-2.8	-0.4	.	.
CSc1nnnn1-c1ccc(Cl)cc1	-2.8	-1.8	-16.0	23.3	-3.5	1.5	.	.
Cc1cc(C)c2nc(Cl)c(CN(Cc3ccco3)C(=O)Nc3ccccc3C)cc2c1	11.2	2.4	52.7	63.1*	5.2	2.3	53.0*	98.3*
O=C(Cc1c[nH]c2ccccc12)N/N=C/c1ccccc1O	7.8	-0.4	24.2	10.7	0.0	2.5	.	.
Cc1cc(O)c(C(C)C)cc1C1(c2cc(C(C)C)c(O)cc2C)OC(=O)c2ccccc21	45.9	6.7	150.1*	99.6*	-2.3	2.1	58.4*	21.9
CCOC(=O)CSc1nc2cc(C(=O)NCc3ccco3)ccc2c(=O)n1C1CCCCC1	-5.1	0.5	-11.3	-36.5	-8.9	-16.2	.	.
O=C(NCc1ccco1)c1ccc2c(=O)n(-c3ccccc3)c(=S)[nH]c2c1	-1.3	-0.6	-8.0	50.2*	2.8	-2.0	-4.3	.
COC(=O)c1c(NC(=O)COc2ccc(Cl)cc2)sc2c1CC(C)(C)NC2(C)C	102.3*	5.6	10.1	94.9*	3.7	32.1	98.8*	-0.4
